# According to the supplement of paper PMC9694430:
# Tests used:
# Experiment in all cases: thermal shift delta Tm vs DMSO control; higher = stronger stabilization (binding)
# Settings in all cases: 12.5 µM; protein concentration 2 µM
# LOC_OS01G01410-cb001 = system: LOC_OS01G01410-cb001
# Method in brief: (§1)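 Purified, E. coli-expressed rice kinase domain constructs were tested by differential scanning fluorimetry in 96-well plates: 19.5 μl of 2 μM kinase in 100 mM potassium phosphate pH 7.5, 150 mM NaCl, 10% glycerol, 5 × SYPRO Orange, plus compound in DMSO. Fluorescence was read from 25°C to 95°C at 0.05°C/s. Melting temperatures came from Boltzmann fits, and the shift is the triplicate mean relative to protein with DMSO alone.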
# LOC_OS01G02750-cb003 = system: LOC_OS01G02750-cb003
# Method in brief: as §1
# LOC_OS01G10900-cb004 = system: LOC_OS01G10900-cb004
# Method in brief: as §1
# LOC_OS01G13800-cb001 = system: LOC_OS01G13800-cb001
# Method in brief: as §1
# LOC_OS01G14860-cb001 = system: LOC_OS01G14860-cb001
# Method in brief: as §1
# LOC_OS01G21960-cb002 = system: LOC_OS01G21960-cb002
# Method in brief: as §1
# LOC_OS01G39600-cb002 = system: LOC_OS01G39600-cb002
# Method in brief: as §1
# LOC_OS01G48390-cb002 = system: LOC_OS01G48390-cb002
# Method in brief: as §1
# LOC_OS01G51400-cb002 = system: LOC_OS01G51400-cb002
# Method in brief: as §1
# LOC_OS01G52050-cb004 = system: T1, LOC_OS01G52050-cb004
# T1 sequence (whole entry): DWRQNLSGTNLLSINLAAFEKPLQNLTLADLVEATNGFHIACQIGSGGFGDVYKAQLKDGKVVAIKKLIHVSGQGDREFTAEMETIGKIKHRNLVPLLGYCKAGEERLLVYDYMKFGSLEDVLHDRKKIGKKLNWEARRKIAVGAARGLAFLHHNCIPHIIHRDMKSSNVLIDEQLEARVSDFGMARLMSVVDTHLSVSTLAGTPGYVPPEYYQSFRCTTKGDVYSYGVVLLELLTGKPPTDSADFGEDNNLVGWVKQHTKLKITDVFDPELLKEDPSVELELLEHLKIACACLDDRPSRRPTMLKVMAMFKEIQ
# Method in brief: as §1
SMILES,thermal shift delta Tm (LOC_OS01G01410-cb001),thermal shift delta Tm (LOC_OS01G02750-cb003),thermal shift delta Tm (LOC_OS01G10900-cb004),thermal shift delta Tm (LOC_OS01G13800-cb001),thermal shift delta Tm (LOC_OS01G14860-cb001),thermal shift delta Tm (LOC_OS01G21960-cb002),thermal shift delta Tm (LOC_OS01G39600-cb002),thermal shift delta Tm (LOC_OS01G48390-cb002),thermal shift delta Tm (LOC_OS01G51400-cb002),thermal shift delta Tm (LOC_OS01G52050-cb004)
CNC(=O)c1ccc(-c2cnc3ncc(Cc4ccc5ncccc5c4)n3n2)cc1F,0.07 °C,0.51 °C,0.48 °C,-0.08 °C,0.29 °C,0.73 °C,-0.03 °C,0.24 °C,-0.03 °C,0.32 °C
Cc1cn(-c2cc(NC(=O)c3ccc(C)c(Nc4nccc(-c5cnccn5)n4)c3)cc(C(F)(F)F)c2)cn1 [Radotinib],0.24 °C,1.63 °C,2.41 °C,0.87 °C,0.52 °C,0.96 °C,-0.12 °C,0.73 °C,0.16 °C,0.51 °C
CC(C)(C)c1cc(NC(=O)Nc2ccc(-c3cn4c(n3)sc3cc(OCCN5CCOCC5)ccc34)cc2)no1 [Quizartinib (AC220)],-0.06 °C,0.83 °C,0.82 °C,0.79 °C,0.25 °C,1.03 °C,0.27 °C,0.74 °C,-0.16 °C,0.84 °C
O=C(Nc1cc(C(F)(F)F)cc(C(F)(F)F)c1)c1cc(Cl)ccc1O,1.21 °C,2.23 °C,0.29 °C,1.37 °C,1.05 °C,1.13 °C,3.34 °C,1.1 °C,0.99 °C,1.75 °C
CNC(=O)c1ccc(C)c(-n2c(C)cc(OCc3ccc(F)cc3F)c(Br)c2=O)c1,-0.05 °C,0.1 °C,0.26 °C,0.31 °C,-0.06 °C,0.34 °C,-0.13 °C,0.65 °C,0.44 °C,0.41 °C
Cc1ccccc1-n1c(Cn2nc(-c3cccc(O)c3)c3c(N)ncnc32)nc2cccc(C)c2c1=O,0.31 °C,0.33 °C,0.02 °C,-0.2 °C,-0.04 °C,0.03 °C,-0.15 °C,0.39 °C,0.33 °C,
CCn1c(C(=O)N(C2CC2)C2CC2)cc2c3c(ncn3C)c(Nc3cc(C)n(C)n3)nc21,0.37 °C,1.05 °C,-0.06 °C,0.41 °C,0.41 °C,1.12 °C,-0.02 °C,0.34 °C,0.23 °C,0.97 °C
CC(C)(O)CNc1ncc(-c2ccnc(Nc3ccnc(Cl)c3)n2)c(CC2CC2)n1,0.77 °C,0.82 °C,4.56 °C,-0.19 °C,2.06 °C,0.91 °C,-0.42 °C,0.33 °C,0.19 °C,0.5 °C
Cc1nc2c(-c3cnc(N)nc3)nc(N3CCOCC3)nc2n1C(C)C,0.02 °C,0.81 °C,0.35 °C,0.04 °C,-0.18 °C,0.83 °C,1.29 °C,0.44 °C,0.69 °C,
NC(=O)c1cnc(N[C@@H]2CCCC[C@@H]2N)nc1Nc1cccc(-n2nccn2)c1,0.52 °C,0.79 °C,-0.04 °C,-0.14 °C,3.33 °C,1.47 °C,0.85 °C,0.37 °C,1.02 °C,5.03 °C
CN1CCN(c2ccc(OC(F)(F)F)c(Nc3ncc4c(n3)-c3c(c(C(N)=O)nn3CCO)CC4)c2)CC1,0.81 °C,1.85 °C,0.67 °C,-0.54 °C,0.5 °C,0.64 °C,0.04 °C,-0.15 °C,0.17 °C,1.03 °C
COc1ccc(-c2ccc3c(N4CCOC[C@@H]4C)nc(N4CCOC[C@@H]4C)nc3n2)cc1CO,0.54 °C,0.23 °C,0.08 °C,0.21 °C,0 °C,-0.12 °C,-0.26 °C,0.01 °C,-0.16 °C,0.06 °C
COc1ccc(F)c(F)c1C(=O)c1cnc(NC2CCN(S(C)(=O)=O)CC2)nc1N,0.43 °C,-0.36 °C,0.34 °C,-0.08 °C,2.35 °C,0.93 °C,0.19 °C,0.42 °C,-0.07 °C,-0.14 °C
CCN1/C(=C/C(C)=O)Sc2ccc(OC)cc21,0.21 °C,0.62 °C,0.24 °C,0.6 °C,1.92 °C,1.17 °C,-0.62 °C,0.54 °C,0.02 °C,-0.01 °C
C[C@@H](NC(=O)c1ncnc(N)c1Cl)c1ncc(C(=O)Nc2cc(C(F)(F)F)c(Cl)cn2)s1,1.26 °C,1.15 °C,2.82 °C,-0.27 °C,0.84 °C,0.73 °C,-1.6 °C,2.52 °C,0.56 °C,0.43 °C
N#Cc1c(Oc2ccc(F)c(NC(=O)Cc3cccc(C(F)(F)F)c3)c2)ccc2nc(NC(=O)C3CC3)sc12,1 °C,2.13 °C,0.14 °C,0.81 °C,0.57 °C,1.14 °C,0.16 °C,1.04 °C,1.02 °C,0.32 °C
CC1(C)C=Cc2c(ccc3c2OC[C@@H](c2ccc(O)cc2O)C3)O1 [Glabridin],0.95 °C,3.18 °C,2.07 °C,0.08 °C,1.32 °C,1.14 °C,2.12 °C,1.81 °C,1.35 °C,4.83 °C
CC(C)n1ncnc1-c1cn2c(n1)-c1ccc(O[C@@H](C)C(N)=O)cc1OCC2,0.47 °C,1.25 °C,0.08 °C,0.67 °C,0.28 °C,0.8 °C,0.74 °C,0.6 °C,0.1 °C,0.31 °C
